This note sets out measurements from PubChem BioAssay (EPA / NIEHS).

Assay [1] is described as follows: ATG_PBREM_CIS: Attagene CIS-FACTORIAL HepG2 Assay for human Phenobarbital-responsive Enhancer Module (PBREM) (AID 2282955). The following applies: HepG2 PBREM cis-reporter, Attagene multiplexed transcription; actives raise or lower the signal. The gist of the method: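 Fluorescence of labelled reporter cDNA fragments, resolved by capillary electrophoresis, gives mRNA induction in transfected HepG2 cells treated for 24 h; DMSO serves as negative control and baseline.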

For assay [2], the target named is Paired box protein Pax-6 (Homo sapiens) (UniProt P26367). As to the kind of experiment: ATG_Pax6_CIS: Attagene CIS-FACTORIAL HepG2 Assay for human Paired Box 6 (PAX6) (AID 2282956). Conditions: HepG2 CIS-FACTORIAL PAX6 reporter transcription, RNA readout; actives raise or lower the signal. The gist of the method:
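Multiplexed cis-reporter HepG2 system; 24 h treatment; reporter mRNA read by RT-PCR/CE fluorescence; bidirectional fit vs DMSO.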

Assay [3] can be described thus: ATG_PXRE_CIS: Attagene CIS-FACTORIAL HepG2 Assay for human Pregnane X Receptor Element (PXRE) (AID 2282957). Conditions: HepG2 Attagene CIS-FACTORIAL PXRE reporter, mRNA; actives raise or lower the signal. The gist of the method: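 Cells: HepG2, transiently transfected reporter units under cis promoter control. Exposure: 24 h. Detection: reporter mRNA via RT-PCR/CE fluorescence; bidirectional fitting, DMSO-referenced.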

The nature of assay [4]: ATG_PPRE_CIS: Attagene CIS-FACTORIAL HepG2 Assay for human Peroxisome Proliferator-activated Response Element (PPRE) (AID 2282958). The following applies: HepG2 PPRE cis-element reporter, Attagene transcription factor profiling; actives raise or lower the signal. The gist of the method: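 Cells are first transfected transiently with the multiplexed reporter library, then dosed for 24 h. Total RNA is reverse-transcribed, amplified, fluorescently end-labeled and HpaI-cut before capillary electrophoresis; activity is fitted bidirectionally against DMSO controls.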

Assay [5] in a line: ATG_Sox_CIS: Attagene CIS-FACTORIAL HepG2 Assay for human SRY-box transcription factor (SOX) (AID 2282960). Conditions: HepG2 Attagene cis-factorial SOX reporter, mRNA; actives raise or lower the signal. The procedure, abridged:
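Transient MRTU transfection of HepG2; 24 h compound incubation; TriZol RNA, oligo(dT) RT, PCR, 6-FAM primer extension, HpaI cut, CE. Bidirectional fit, DMSO = baseline.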

Assay [6] addresses Transcription factor Sp1 (Homo sapiens) (UniProt P08047). As to the kind of experiment: ATG_Sp1_CIS: Attagene CIS-FACTORIAL HepG2 Assay for human Specificity Protein 1 (Sp1) (AID 2282961). Conditions: HepG2 Sp1 cis-reporter transcription, actives raise or lower the signal. The procedure, abridged: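 Endogenous Sp1 activity was gauged in human liver HepG2 cells bearing transfected reporter units under a cis-regulating promoter. After 24 h dosing, reporter mRNA was quantified by RT-PCR with capillary electrophoresis, and activity fitted bidirectionally versus DMSO.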

Assay [7] in a line: ATG_SREBP_CIS: Attagene CIS-FACTORIAL HepG2 Assay for human Sterol Regulatory Element Binding (SREBP) (AID 2282962). Conditions: HepG2 Attagene cis-factorial SREBP reporter, mRNA; actives raise or lower the signal. The procedure, abridged:
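mRNA induction of transfected cis-promoter reporters in HepG2 cells, 24 h post-dose. Detection: RT-PCR with 6-FAM-labelled products, HpaI digest, capillary electrophoresis. DMSO served as negative control and baseline.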

The target of assay [8] is Signal transducer and activator of transcription 3 (Homo sapiens) (UniProt P40763). As to the kind of experiment: ATG_STAT3_CIS: Attagene CIS-FACTORIAL HepG2 Assay for human Signal Transducer and Activator of Transcription 3 (STAT3) (AID 2282963). The following applies: HepG2, Attagene cis-factorial STAT3 reporter transcription; actives raise or lower the signal. The procedure, abridged:
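Endogenous STAT3-responsive cis-element activity was read in transiently transfected HepG2 cells after 24 h treatment. Reporter transcripts were quantified via RT-PCR and capillary electrophoresis, with DMSO as negative control and bidirectional curve fitting.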

Assay [9] can be described thus: ATG_TA_CIS: Attagene CIS-FACTORIAL HepG2 Assay for human TA Basal Promoter (AID 2282964). Conditions: HepG2 Attagene CIS-factorial TA basal promoter reporter; actives raise or lower the signal. The procedure, abridged:
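Read-out: fluorescent reporter-transcript fragments resolved by capillary electrophoresis after RT-PCR and HpaI digestion. Source: HepG2 cells carrying transiently transfected multi-reporter cis constructs, treated 24 h. Endpoint fitted bidirectionally relative to DMSO.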

Assay [10] is described as follows: ATG_TCF_b_cat_CIS: Attagene CIS-FACTORIAL HepG2 Assay for human T-Cell-Factor with beta-catenin (TCF/b-cat) (AID 2282965). Conditions: HepG2 TCF/beta-catenin cis-reporter transcription, actives raise or lower the signal. The gist of the method:
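Endogenous TCF/LEF activity read as reporter transcript level via RT-PCR and capillary electrophoresis fluorescence in transfected HepG2, 24 h exposure; gain or loss of signal fitted against DMSO controls.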

Assay [11] in a line: ATG_TAL_CIS: Attagene CIS-FACTORIAL HepG2 Assay for human TAL Basal Promoter (AID 2282966).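 Note: background control endpoint measuring basal TAL promoter reporter mRNA not a specific factor.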 The following applies: HepG2 Attagene cis-factorial TAL promoter reporter; actives raise or lower the signal. The gist of the method:
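RT-PCR plus capillary electrophoresis quantifies reporter mRNA induction in transiently transfected HepG2 cells after 24 h chemical treatment. DMSO serves as negative control and baseline for bidirectional fitting.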

A short description of assay [12]: ATG_TGFb_CIS: Attagene CIS-FACTORIAL HepG2 Assay for human Transforming Growth Factor (TGF) (AID 2282967). Conditions: HepG2 Attagene CIS TGFb reporter, mRNA transcription; actives raise or lower the signal. The gist of the method:
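Transient MRTU transfection of HepG2 (FuGene 6). Dose 24 h. TriZol RNA, oligo(dT) RT, PCR, 6-FAM primer extension, HpaI cut, CE. Bidirectional fit, DMSO = baseline.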

Assay [13] concerns the target Nuclear receptor subfamily 1 group I member 3 (Homo sapiens) (UniProt Q14994). As to the kind of experiment: ATG_CAR_TRANS: Attagene TRANS-FACTORIAL HepG2 Assay for human Constitutive Androstane Receptor (CAR) (AID 2282969; active = hit-call score of the fitted dose curve at least 0.9, where 1 is the maximum;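 note: activators raise reporter mRNA above DMSO so AC50 marks induction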). Conditions: HepG2 Attagene TRANS-FACTORIAL CAR reporter. The gist of the method:
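Readout is reporter mRNA induction, quantified by fluorescent primer extension and capillary electrophoresis after RT-PCR. Cells were HepG2 transiently carrying chimeric NR-Gal4 constructs with GAL4-UAS reporters, treated for 24 h; activity scored upward from DMSO.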

In assay [14] the target is Estrogen receptor (Homo sapiens) (UniProt P03372). As to the kind of experiment: ATG_ERa_TRANS: Attagene TRANS-FACTORIAL HepG2 Assay for human Estrogen Receptor alpha (ERa) (AID 2282970; active = hit-call score of the fitted dose curve at least 0.9, where 1 is the maximum). Conditions: HepG2 Attagene TRANS ERa GAL4 reporter, mRNA. The gist of the method:
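Cells: HepG2, transiently transfected. Construct: GAL4-UAS reporter units regulated by exogenous NR-Gal4 chimeras. Time: 24 h. Detection: reporter mRNA by RT-PCR, capillary electrophoresis, fluorescence. Baseline: DMSO, upward fitting.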

In assay [15] the target is X-box-binding protein 1 (Homo sapiens) (UniProt P17861). As to the kind of experiment: ATG_Xbp1_CIS: Attagene CIS-FACTORIAL HepG2 Assay for human X-box Binding Protein 1 (XBP1) (AID 2282972). Conditions: HepG2 XBP1 cis-element reporter, Attagene multiplex; actives raise or lower the signal. The gist of the method:
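Fluorescence-labelled cDNA fragments from reporter transcripts, separated by capillary electrophoresis, give the signal. Source: HepG2 cells transfected with promoter-driven reporter units, harvested 24 h post-dose. DMSO served as reference for bidirectional curve fitting.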

Assay [16] in a line: ATG_GAL4_TRANS: Attagene TRANS-FACTORIAL HepG2 Assay for GAL4 (Internal Marker) (AID 2282976; active = hit-call score of the fitted dose curve at least 0.9, where 1 is the maximum). The following applies: HepG2 Attagene TRANS GAL4 internal marker reporter. The gist of the method:
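In transfected human HepG2 liver cells dosed 24 h, GAL4 reporter mRNA serves as a baseline marker. Detection by RT-PCR with fluorescent capillary electrophoresis, activity fitted upward relative to DMSO.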

A short description of assay [17]: ATG_RORE_CIS: Attagene CIS-FACTORIAL HepG2 Assay for human RAR-related Orphan Receptor Element (RORE) (AID 2282959). The following applies: HepG2 Attagene cis-factorial RORE reporter, mRNA; actives raise or lower the signal. The procedure, abridged: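 Cells were HepG2 carrying transfected cis-regulated reporter constructs, dosed for 24 hours. Total RNA was reverse-transcribed and reporter cDNA amplified, fluorescently labeled and sized by capillary electrophoresis. Activity was fitted bidirectionally relative to DMSO.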

Assay [18] is described as follows: ATG_VDRE_CIS: Attagene CIS-FACTORIAL HepG2 Assay for human Vitamin D Receptor Element (VDRE) (AID 2282968). The following applies: HepG2 VDRE cis-reporter transcription, actives raise or lower the signal. The procedure, abridged: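 Reporter mRNA induction, quantified by capillary electrophoresis of fluorescently labelled RT-PCR products, was read 24 h after dosing HepG2 cells carrying transiently transfected cis-regulated reporter units; gain or loss relative to DMSO.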

The nature of assay [19]: ATG_M_19_TRANS: Attagene TRANS-FACTORIAL HepG2 Assay for M19 Transcription Factor (Internal Marker) (AID 2282974; active = hit-call score of the fitted dose curve at least 0.9, where 1 is the maximum). Conditions: HepG2 Attagene TRANS-FACTORIAL M19 internal marker reporter. The procedure, abridged: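 Cells: human HepG2, transiently transfected with multiplexed reporter transcription units. Exposure: 24 h. Detection: RT-PCR of reporter mRNA with capillary electrophoresis. Analysis: gain-of-signal vs DMSO.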

Inconclusive results are not listed. The source made the active and inactive calls. Rule for the calls, unless noted: active = hit-call score of the fitted dose curve at least 0.9, where 1 is the maximum; inactive = score below 0.9.

Chain of Signal transducer and activator of transcription 3 (Homo sapiens) (P40763 whole entry, looked up): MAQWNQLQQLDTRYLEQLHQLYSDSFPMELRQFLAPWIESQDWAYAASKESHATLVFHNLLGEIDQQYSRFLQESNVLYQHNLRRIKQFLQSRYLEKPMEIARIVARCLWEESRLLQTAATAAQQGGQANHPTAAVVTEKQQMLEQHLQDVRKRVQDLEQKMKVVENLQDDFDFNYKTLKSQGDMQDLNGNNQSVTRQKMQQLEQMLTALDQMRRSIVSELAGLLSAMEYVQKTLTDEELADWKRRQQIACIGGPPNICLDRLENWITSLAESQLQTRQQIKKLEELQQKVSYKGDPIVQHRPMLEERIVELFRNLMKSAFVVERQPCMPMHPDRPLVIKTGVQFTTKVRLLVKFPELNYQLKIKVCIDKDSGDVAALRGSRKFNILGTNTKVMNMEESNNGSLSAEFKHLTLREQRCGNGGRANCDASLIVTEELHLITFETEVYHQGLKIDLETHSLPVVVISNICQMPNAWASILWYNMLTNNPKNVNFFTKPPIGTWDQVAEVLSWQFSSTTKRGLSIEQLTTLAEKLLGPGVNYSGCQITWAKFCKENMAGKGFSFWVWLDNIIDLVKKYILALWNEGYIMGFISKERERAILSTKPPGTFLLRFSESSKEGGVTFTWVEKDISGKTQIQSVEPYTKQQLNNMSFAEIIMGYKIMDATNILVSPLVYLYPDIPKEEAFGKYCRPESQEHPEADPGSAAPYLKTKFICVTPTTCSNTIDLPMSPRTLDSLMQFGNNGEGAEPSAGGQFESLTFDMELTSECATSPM
Chain of Estrogen receptor (Homo sapiens) (P03372 whole entry, looked up, the tested form may be a part): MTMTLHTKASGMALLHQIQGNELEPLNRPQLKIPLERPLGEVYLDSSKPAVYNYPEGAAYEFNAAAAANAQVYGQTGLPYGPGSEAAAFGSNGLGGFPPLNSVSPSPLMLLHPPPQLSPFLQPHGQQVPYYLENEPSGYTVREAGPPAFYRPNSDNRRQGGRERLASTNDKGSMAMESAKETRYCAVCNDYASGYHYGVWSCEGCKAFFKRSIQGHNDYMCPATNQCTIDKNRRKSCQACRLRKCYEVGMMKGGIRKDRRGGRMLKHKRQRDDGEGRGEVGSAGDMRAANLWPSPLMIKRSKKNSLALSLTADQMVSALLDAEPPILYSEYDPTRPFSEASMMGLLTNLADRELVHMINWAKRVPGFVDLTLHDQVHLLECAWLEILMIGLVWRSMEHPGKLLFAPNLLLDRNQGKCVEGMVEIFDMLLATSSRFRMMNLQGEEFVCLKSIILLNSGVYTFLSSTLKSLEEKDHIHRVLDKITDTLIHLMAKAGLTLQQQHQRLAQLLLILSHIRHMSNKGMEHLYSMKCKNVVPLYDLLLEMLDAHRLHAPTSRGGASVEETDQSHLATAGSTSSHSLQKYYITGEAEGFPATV
Chain of X-box-binding protein 1 (Homo sapiens) (P17861 whole entry, looked up, the tested form may be a part): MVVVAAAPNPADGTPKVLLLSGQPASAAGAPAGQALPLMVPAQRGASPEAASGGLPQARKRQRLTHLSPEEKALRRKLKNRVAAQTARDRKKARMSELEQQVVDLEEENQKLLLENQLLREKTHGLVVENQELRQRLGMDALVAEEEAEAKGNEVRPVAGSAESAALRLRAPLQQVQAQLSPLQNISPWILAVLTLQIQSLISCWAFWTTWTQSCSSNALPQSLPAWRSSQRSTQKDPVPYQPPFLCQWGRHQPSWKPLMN
Chain of Paired box protein Pax-6 (Homo sapiens) (P26367 whole entry, looked up): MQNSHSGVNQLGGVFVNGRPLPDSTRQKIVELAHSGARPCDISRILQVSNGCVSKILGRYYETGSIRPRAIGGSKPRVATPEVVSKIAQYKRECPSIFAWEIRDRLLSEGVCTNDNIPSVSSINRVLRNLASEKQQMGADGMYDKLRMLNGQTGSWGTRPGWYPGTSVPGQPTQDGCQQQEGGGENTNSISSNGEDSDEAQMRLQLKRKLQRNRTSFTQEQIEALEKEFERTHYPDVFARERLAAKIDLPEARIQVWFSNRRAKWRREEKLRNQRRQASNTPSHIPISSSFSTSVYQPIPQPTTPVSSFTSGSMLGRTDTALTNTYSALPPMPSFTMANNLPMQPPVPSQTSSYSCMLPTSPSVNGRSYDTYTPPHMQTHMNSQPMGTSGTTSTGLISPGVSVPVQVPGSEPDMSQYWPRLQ
Chain of Nuclear receptor subfamily 1 group I member 3 (Homo sapiens) (Q14994 whole entry, looked up, the tested form may be a part): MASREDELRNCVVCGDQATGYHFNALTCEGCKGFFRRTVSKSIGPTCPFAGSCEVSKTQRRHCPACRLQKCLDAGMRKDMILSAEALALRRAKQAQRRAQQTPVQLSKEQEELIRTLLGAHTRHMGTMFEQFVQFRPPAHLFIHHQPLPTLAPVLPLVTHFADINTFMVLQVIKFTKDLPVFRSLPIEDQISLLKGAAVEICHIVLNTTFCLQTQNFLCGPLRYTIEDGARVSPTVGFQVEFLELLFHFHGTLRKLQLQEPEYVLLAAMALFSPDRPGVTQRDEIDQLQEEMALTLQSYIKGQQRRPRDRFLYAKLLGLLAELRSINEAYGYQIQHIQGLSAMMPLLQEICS
Chain of Transcription factor Sp1 (Homo sapiens) (P08047 whole entry, looked up): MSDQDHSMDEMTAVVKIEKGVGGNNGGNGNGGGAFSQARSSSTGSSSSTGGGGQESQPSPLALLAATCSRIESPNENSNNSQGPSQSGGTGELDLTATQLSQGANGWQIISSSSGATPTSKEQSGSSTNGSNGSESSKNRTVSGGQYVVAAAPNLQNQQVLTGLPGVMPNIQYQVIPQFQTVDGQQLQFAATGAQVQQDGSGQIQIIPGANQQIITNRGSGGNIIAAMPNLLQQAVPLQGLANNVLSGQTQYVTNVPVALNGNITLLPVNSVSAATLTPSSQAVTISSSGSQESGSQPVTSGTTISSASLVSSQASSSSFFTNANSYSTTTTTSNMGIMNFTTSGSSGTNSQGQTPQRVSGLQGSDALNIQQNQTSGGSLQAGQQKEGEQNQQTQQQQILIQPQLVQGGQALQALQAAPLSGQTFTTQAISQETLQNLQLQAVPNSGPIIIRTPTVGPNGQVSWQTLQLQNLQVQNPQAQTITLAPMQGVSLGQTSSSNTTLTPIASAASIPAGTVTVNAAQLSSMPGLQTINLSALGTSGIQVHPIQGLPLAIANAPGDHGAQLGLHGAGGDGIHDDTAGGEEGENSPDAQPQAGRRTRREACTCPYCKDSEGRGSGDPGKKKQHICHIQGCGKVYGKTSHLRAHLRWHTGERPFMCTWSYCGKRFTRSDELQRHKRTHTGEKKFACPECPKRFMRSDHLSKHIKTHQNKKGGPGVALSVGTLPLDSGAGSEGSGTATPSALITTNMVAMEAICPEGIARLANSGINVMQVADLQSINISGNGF

One may read the AC50 as the concentration at which the activity in the assay is half-maximal. On to `c1ccc2c(c1)[nH]c1ccccc12`, for which the result in [1], in assay [2], in assay [4], in [5], in assay [6] and in [7] was inactive. For the same molecule, the call in [8], in assay [9], in assay [10], in [11], in [12] and in [13] was inactive. The outcome in assay [14], in assay [15] and in [16] was inactive. The AC50 in assay [3] is 9.54 µM (active).

Take `O=S(=O)(O)c1ccc(N=Nc2c(O)ccc3ccccc23)cc1`: the outcome in [1], in assay [2], in [4], in [17], in assay [5] and in assay [7] was inactive. Further, the molecule was called inactive in [10], in assay [11], in assay [12], in assay [18], in [13] and in assay [14]. The molecule was classed as inactive in [15] and in assay [19]. Besides, in assay [3], the AC50 is 31.6 µM (active).

On to `C=CC(=O)O[C@H]1C[C@@H]2CC[C@@]1(C)C2(C)C`, for which the result in [1], in assay [2], in assay [5], in assay [7], in assay [8] and in [10] was inactive. Further, the molecule was classed as inactive in assay [11], in assay [12], in [18] and in assay [15]. Moreover, the AC50 was 1.52 µM (active) in [3]; 29.7 µM (active) in assay [4]; 160 µM (active) in assay [6]; 141 µM (active) in [9]; 162 µM (active) in assay [13]; 100 µM (active) in assay [14].

Turning to `Cc1c(C(=O)c2c[nH]n(C)c2=O)ccc(S(C)(=O)=O)c1C1=NOCC1`, the result in assay [1], in [2], in assay [4], in assay [5], in [6] and in assay [7] was inactive. Moreover, the molecule was classed as inactive in assay [8], in assay [10], in [11], in assay [18], in assay [15] and in assay [19]. In assay [3], the AC50 was 14.4 µM (active).
